Activity calls are given as the source filed them.

Composite z-score, composite Z-score and z-score data for six molecules are collected here from PubChem BioAssay.

In one test the target is Albumin (Bos taurus) (UniProt P02769). The test can be described thus: bovine serum albumin binders on microarray, profiling panel, artefact control for SMM control protein annotation, biochemical, small-molecule microarray, Alexa647 label, 635/667 nm fluorescence (AID 1118).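 Note: score merges 667 nm emission intensity and signal-to-noise per printed compound spot.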 To be noted: BSA-A647 binding, fluorescence 635 nm, higher = more signal.
Sequence of Albumin (Bos taurus) (P02769 whole entry, looked up): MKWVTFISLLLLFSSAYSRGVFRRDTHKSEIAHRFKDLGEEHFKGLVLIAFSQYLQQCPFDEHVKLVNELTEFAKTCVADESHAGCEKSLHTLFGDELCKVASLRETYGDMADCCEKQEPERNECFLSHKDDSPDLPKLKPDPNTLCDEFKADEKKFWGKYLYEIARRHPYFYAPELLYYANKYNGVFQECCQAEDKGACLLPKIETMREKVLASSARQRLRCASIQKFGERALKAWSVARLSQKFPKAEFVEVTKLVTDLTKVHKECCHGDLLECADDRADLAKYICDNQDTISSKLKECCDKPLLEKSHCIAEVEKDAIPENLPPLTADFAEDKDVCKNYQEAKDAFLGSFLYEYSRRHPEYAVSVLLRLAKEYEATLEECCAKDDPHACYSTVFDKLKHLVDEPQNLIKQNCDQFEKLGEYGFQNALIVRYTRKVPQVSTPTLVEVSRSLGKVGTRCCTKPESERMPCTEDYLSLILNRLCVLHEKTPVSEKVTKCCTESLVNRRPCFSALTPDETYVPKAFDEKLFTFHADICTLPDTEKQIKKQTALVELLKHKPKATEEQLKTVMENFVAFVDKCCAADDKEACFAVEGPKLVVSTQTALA
A short description of test [1]: small-molecule microarray binders of probe aXIP, primary screen, biochemical, NeuroSMM set, 635/667 nm fluorescence (AID 1119).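 Note: probe is the protein aXip251-270 applied at 1 µg/mL to compound-printed slides; binding of probe to printed compounds measured as 667 nm fluorescence plus signal to noise.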 To be noted: higher = more signal, called active from +8 up or from −8 down.
The nature of test [2]: small-molecule binders of probe aNOTCH3, primary screen, biochemical, small-molecule microarray, 635/667 nm fluorescence (AID 1120).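 Note: probe is a biotin-tagged antibody raised against NOTCH3 rather than NOTCH3 protein; score merges spot fluorescence near 667 nm with spot signal to noise.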 To be noted: higher = more signal.
Test [3] in a line: small-molecule binders of probe aNOTCH2, primary screen, biochemical, small-molecule microarray, 635/667 nm fluorescence (AID 1121).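 Note: score merges feature fluorescence read at 667 nm with its signal to noise.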 Particulars: higher = more signal.
Test [4] has as its target Carbonic anhydrase 2 (Homo sapiens) (UniProt P00918). The test can be described thus: CAII small-molecule binders, profiling panel, biochemical, small-molecule microarray, Alexa647-labelled CAII (AID 1122). To be noted: CAII-A647 binding fluorescence, higher = more signal.
Test [5] in a line: COS7 lysate on small-molecule microarray, probe aHis, 635 nm (AID 1123).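 Note: z-score combines 667nm fluorescence intensity with signal-to-noise per printed compound spot.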 To be noted: COS7 cell lysate, fluorescence, higher = more signal.
Test [6] can be described thus: compound binding in COS7 lysate, probe aLAP1, primary screen, cell lysate, small-molecule microarray (AID 1124).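 Note: lysate comes from COS7 cells expressing LAP1 and is applied at 0.3 µg/mL; score merges spot fluorescence near 667 nm with signal-to-noise over triplicate slides.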 To be noted: probe aLAP1, fluorescence, higher = more signal.
Another test relates to Sam68 (KHDRBS1). As to the kind of experiment: Sam68 small-molecule binders, primary screen, biochemical, small-molecule microarray, 635 nm fluorescence (AID 1125).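 Note: score merges 667 nm channel intensity with signal to noise over triplicate slides.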 Particulars: small-molecule microarray binding, higher = more signal.
Test [7] concerns Chordin-like protein 2 (CHRDL2). As to the kind of experiment: CHRDL2 small-molecule binders, primary screen, biochemical, small-molecule microarray, 635 nm fluorescence (AID 1126).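 Note: printed compound slides probed with Chrdl2 protein at 4 µg/mL for 1 h at 4 C; score merges 667 nm emission intensity with signal to noise over three replicate slides.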 Particulars: small-molecule microarray binding, fluorescence 635 nm; higher = more signal.
For test [8], the target named is Concanavalin-A (Canavalia ensiformis) (UniProt P02866). The test can be described thus: ConA small-molecule binders, primary screen, artefact control for SMM control protein annotation, biochemical, small-molecule microarray, Alexa647 label, 635 nm (AID 1127).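 Note: z combines 667 nm emission intensity with signal-to-noise across three replicate slides.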 Particulars: ConA-A647 binding fluorescence, higher = more signal.
Sequence of Concanavalin-A (Canavalia ensiformis) (P02866 whole entry, looked up): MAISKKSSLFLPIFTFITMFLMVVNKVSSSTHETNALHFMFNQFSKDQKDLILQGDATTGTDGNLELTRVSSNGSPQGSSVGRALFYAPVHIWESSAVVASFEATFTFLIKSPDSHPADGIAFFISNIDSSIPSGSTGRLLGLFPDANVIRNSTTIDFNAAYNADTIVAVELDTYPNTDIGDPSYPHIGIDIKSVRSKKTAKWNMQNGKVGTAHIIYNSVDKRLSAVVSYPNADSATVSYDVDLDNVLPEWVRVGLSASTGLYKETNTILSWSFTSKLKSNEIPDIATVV
Test [9] in a line: anti-His antibody binders, primary screen, artefact control for SMM control protein annotation, biochemical, small-molecule microarray, 635 nm fluorescence (AID 1128).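 Note: score merges feature fluorescence with signal-to-noise for each printed compound spot.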 To be noted: anti-His Alexa647 antibody binding, higher = more signal.
Test [10] relates to Human papillomavirus type 1a E7 protein (residues 1-88). As to the kind of experiment: HPV1a E7 small-molecule binders, primary screen, biochemical, small-molecule microarray, residues 1-88, 635 nm (AID 1129). Particulars: small-molecule microarray binding, fluorescence 635 nm; higher = more signal.
The target of test [11] is Focal adhesion kinase 1 (Homo sapiens) (UniProt Q05397). As to the kind of experiment: small-molecule microarray binders of FAK, primary screen, biochemical, 635/667 nm fluorescence, BSA, DTT (AID 1130).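 Note: composite of spot emission at 667 nm and signal to noise over triplicate slides.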 Particulars: PTK2 binding, 635 nm fluorescence, higher = more signal.
Sequence of Focal adhesion kinase 1 (Homo sapiens) (Q05397 whole entry, looked up): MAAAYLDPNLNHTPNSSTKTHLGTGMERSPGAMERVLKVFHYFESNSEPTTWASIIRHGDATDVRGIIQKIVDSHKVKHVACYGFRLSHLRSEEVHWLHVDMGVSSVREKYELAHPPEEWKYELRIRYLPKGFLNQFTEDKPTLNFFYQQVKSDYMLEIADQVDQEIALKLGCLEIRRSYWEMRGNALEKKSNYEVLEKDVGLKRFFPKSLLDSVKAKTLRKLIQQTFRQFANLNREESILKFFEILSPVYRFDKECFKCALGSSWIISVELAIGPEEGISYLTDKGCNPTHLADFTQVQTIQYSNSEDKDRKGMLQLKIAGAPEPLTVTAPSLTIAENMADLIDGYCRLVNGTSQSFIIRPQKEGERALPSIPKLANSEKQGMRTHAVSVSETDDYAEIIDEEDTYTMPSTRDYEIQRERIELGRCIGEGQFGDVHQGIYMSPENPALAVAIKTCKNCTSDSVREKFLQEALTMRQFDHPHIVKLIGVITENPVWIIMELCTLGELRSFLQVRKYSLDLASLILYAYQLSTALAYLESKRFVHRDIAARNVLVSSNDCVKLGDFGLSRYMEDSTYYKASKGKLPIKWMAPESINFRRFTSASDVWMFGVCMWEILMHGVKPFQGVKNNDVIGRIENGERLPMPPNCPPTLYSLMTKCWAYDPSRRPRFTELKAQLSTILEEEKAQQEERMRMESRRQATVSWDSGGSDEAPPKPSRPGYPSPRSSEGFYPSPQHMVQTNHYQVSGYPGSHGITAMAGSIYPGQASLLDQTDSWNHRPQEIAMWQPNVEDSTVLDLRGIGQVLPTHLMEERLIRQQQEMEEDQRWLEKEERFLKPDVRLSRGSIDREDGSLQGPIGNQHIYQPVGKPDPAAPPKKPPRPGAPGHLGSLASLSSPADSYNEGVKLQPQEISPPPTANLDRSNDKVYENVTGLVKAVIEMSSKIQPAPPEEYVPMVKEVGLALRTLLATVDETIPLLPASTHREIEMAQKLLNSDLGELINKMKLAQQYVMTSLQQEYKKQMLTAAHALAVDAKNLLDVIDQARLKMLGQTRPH
The test system of test [12] is Fibrinogen (Alexa647-labelled). As to the kind of experiment: fibrinogen binders on compound microarrays, profiling panel, artefact control for SMM control-protein annotation, biochemical, small-molecule microarray, 635/667 nm fluorescence (AID 1131).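 Note: z-score merges 667 nm fluorescence with per-spot signal-to-noise over triplicate slides.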 To be noted: fibrinogen-A647 binding fluorescence, higher = more signal.
The target of test [13] is Follistatin (Homo sapiens) (UniProt P19883). As to the kind of experiment: follistatin binders on small-molecule microarrays, primary screen, biochemical, small-molecule microarray, 635/667 nm fluorescence (AID 1132). To be noted: FST binding, 635 nm fluorescence, higher = more signal.
Sequence of Follistatin (Homo sapiens) (P19883 whole entry, looked up): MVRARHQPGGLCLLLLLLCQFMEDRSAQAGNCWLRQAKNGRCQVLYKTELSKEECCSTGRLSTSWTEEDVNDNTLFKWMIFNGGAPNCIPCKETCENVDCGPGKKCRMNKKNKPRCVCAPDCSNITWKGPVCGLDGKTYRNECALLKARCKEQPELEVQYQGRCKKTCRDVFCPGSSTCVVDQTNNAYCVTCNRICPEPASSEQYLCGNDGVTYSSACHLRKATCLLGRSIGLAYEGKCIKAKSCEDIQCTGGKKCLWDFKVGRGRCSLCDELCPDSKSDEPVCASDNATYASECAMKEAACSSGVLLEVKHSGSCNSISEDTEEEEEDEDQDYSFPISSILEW
In test [14] the target is Fibroblast growth factor 2 (Homo sapiens) (UniProt P09038). As to the kind of experiment: FGF2 binders on small-molecule microarrays, primary screen, biochemical, small-molecule microarray, 635/667 nm fluorescence (AID 1133). Particulars: small-molecule microarray binding, FGF2, fluorescence 635/667; higher = more signal.
Sequence of Fibroblast growth factor 2 (Homo sapiens) (P09038 whole entry, looked up): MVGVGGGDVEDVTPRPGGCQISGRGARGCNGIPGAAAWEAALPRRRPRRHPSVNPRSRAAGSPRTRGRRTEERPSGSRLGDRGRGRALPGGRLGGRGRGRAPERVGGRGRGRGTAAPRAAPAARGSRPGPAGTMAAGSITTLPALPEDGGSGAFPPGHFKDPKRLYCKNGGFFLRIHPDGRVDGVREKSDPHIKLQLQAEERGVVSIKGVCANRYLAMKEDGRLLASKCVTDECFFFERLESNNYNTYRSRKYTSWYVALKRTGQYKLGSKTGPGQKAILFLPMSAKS
Test [15] is described as follows: mitochondrial membrane potential change in A549 cells, profiling panel, cell-based, JC-1 fluorescence, basal, 24 h, 100 nL (AID 1138).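 Note: A549 lung adenocarcinoma cells under basal conditions with no added stimulus; test concentration not given here.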 Particulars: higher = more signal.
The next test concerns Lefty1. The test can be described thus: Lefty1 binders on small-molecule microarrays, primary screen, biochemical, small-molecule microarray, 635/667 nm fluorescence (AID 1139). Particulars: small-molecule microarray binding, fluorescence 635/667; higher = more signal.
The test system of test [16] is wheat germ agglutinin (Triticum aestivum), Alexa647-labelled. The test can be described thus: wheat germ agglutinin binders on compound microarrays, profiling panel, artefact control for SMM control-protein annotation, biochemical, small-molecule microarray, 635/667 nm fluorescence (AID 1140).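 Note: score merges 667 nm feature emission with signal to noise over triplicate slides.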 Particulars: WGA-A647 binding, 635 nm fluorescence, higher = more signal.
Test [17] addresses Luciferin 4-monooxygenase (Photinus pyralis) (UniProt P08659). The test can be described thus: firefly luciferase enzyme inhibitors, primary screen, biochemical, luminescence, purified enzyme, 2006 set (AID 1141).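 Note: cell-free assay with purified firefly luciferase at 100 ng per well in PBS; test concentration not given here.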 Particulars: SteadyGlo luminescence, 30 min, higher = more signal, called active from +8 up or from −8 down.

Sequence of Luciferin 4-monooxygenase (Photinus pyralis) (P08659 whole entry, looked up): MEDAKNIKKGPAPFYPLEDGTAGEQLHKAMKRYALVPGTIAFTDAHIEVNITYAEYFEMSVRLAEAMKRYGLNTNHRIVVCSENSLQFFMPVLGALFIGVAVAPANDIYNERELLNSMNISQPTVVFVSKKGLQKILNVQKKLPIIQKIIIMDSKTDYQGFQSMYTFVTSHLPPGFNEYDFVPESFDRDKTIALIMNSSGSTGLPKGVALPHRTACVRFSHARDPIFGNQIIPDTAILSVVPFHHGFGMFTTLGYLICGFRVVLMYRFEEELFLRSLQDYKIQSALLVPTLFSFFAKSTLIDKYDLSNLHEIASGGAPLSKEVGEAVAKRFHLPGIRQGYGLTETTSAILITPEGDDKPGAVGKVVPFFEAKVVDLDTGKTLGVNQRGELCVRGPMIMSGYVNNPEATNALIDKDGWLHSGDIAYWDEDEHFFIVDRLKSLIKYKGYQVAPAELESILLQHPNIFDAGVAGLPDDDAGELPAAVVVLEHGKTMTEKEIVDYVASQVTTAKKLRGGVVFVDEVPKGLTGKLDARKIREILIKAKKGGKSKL

For the molecule `O=C1N(CCS(=O)(=O)c2ccccc2)c2ccccc2[C@H]2OC(c3ccc(OCCCO)cc3)=N[C@@]12Cc1ccccc1`, the composite z-score with Albumin (Bos taurus) was -0.154; in [2], 0.146; in test [3], 0.087; in test [4], 0.555; in [5] it was 2.93; in test [6] it was 0.991. Further, the composite z-score is 1.29 in the test on Sam68 (KHDRBS1); 1.4 in test [7]; 1.14 in test [8]; 2.15 in test [9]; 0.936 in [10]; 0.548 in [11]. Further, the composite z-score in test [12] is 0.587; in [13] it was 1.54; in test [14], 1.75; in the test on Lefty1, 0.476; in [16], 0.943. Also, in [1], the composite Z-score was 1.47 (inactive). Further, the z-score in test [15] was 1.08; in [17], -8.53 (active).
As for `CC1CC/C=C\[C@H]2OC34C=CCN(c5ccc(Cl)cc5)C(=O)[C@H]3N(C(C)CO)C(=O)[C@]4(C)C2C(=O)O1` (stereo not given in full), the composite z-score with Albumin (Bos taurus) is -1.07; in [2], -0.322; in test [3], -0.14; in test [4], 0.768; in [5] it was -0.66; in test [6], 1.27. In addition, the composite z-score with Sam68 (KHDRBS1) was -0.297; in [7] it was -0.482; in test [8] it was -0.863; in [9] it was -0.984; in [10], -1.5; in test [11] it was -0.177. In addition, the composite z-score in [12] was -0.173; in test [13], -0.954; in test [14], -1.06; in the test on Lefty1, -0.847; in test [16] it was 0.429. For the same molecule, the composite Z-score in test [1] was -0.408 (inactive). For the same molecule, the z-score in test [15] was 0.798; in test [17] it was -1.14 (inactive).
Turning to `O=C1OCCC=C[C@H]2OC34C=CCN(Cn5nnc6ccccc65)C(=O)[C@H]3N(CCCO)C(=O)[C@@H]4C12` (stereo not given in full), the composite z-score was -0.841 with Albumin (Bos taurus); -0.353 in test [2]; -0.13 in [3]; 0.0109 in [4]; -1.05 in test [5]; 1.45 in [6]. In addition, the composite z-score with Sam68 (KHDRBS1) was -0.674; in test [7], -0.433; in [8] it was -1.2; in test [9], -0.0275; in test [10], -1.46; in [11] it was -0.519. In addition, the composite z-score in [12] was -0.975; in [13], -0.676; in test [14] it was -0.446; with Lefty1, -0.935; in test [16], -0.0152. In addition, in [1], the composite Z-score was -0.0287 (inactive). The values for the z-score in test [15] and in [17] were -0.9 and 0.0251 (inactive), respectively.
Turning to `COc1ccc([Si](C)(C)[C@H]2[C@H](CC(=O)N3Cc4ccccc4C[C@H]3CO)O[C@@]3(C(=O)N(Cc4ccc(N5CCOC5=O)cc4)c4ccccc43)[C@@H]2C)cc1`, the composite z-score is -0.153 with Albumin (Bos taurus); -0.0106 in test [2]; -0.0249 in test [3]; 0.444 in [4]; 0.591 in test [5]; 0.246 in test [6]. Moreover, the composite z-score is 1.33 with Sam68 (KHDRBS1); 1.32 in test [7]; 1.05 in test [8]; 1.14 in test [9]; 0.923 in test [10]; 0.109 in test [11]. For the same molecule, the composite z-score in [12] turned out to be 0.339; in test [13], 1.32; in test [14], 1.39; with Lefty1, 1.22; in test [16], 0.396. Moreover, in test [1], the composite Z-score is 0.949 (inactive). Also, the results for the z-score in test [15] and in test [17] were 0.516 and -0.246 (inactive), respectively.
`Cc1ccc(S[C@]2(C(=O)NC(C)C)CC(=O)N(Cc3cc(C(F)(F)F)cc(C(F)(F)F)c3)[C@@H]2c2ccc(CO)cc2)cc1`: the composite z-score was -0.0844 with Albumin (Bos taurus); -0.384 in [2]; -0.126 in test [3]; 0.241 in [4]; 0.596 in test [5]; 0.293 in test [6]. The composite z-score in the test on Sam68 (KHDRBS1) was -0.374; in test [7], -1.19; in test [8] it was -0.534; in test [9] it was -0.254; in test [10], -0.629; in [11], -0.734. For the same molecule, the composite z-score is -0.983 in [12]; -1.33 in test [13]; -0.977 in test [14]; -0.67 with Lefty1; 0.0491 in test [16]. The composite Z-score in [1] was -0.459 (inactive). Further, the figures for the z-score in test [15] and in [17] were 0.605 and -0.222 (inactive), respectively.
Take `O=C1C2C=CC(C(O)C3CC=CCC3)N(Nc3ccccc3)C2C(=O)N1c1ccccc1` (stereo not given): the composite z-score with Albumin (Bos taurus) stood at 0.918; in test [2] it was 0.366; in test [3], 0.0607; in test [4], 0.749; in test [5], 2.33; in test [6] it was 0.093. For the same molecule, the composite z-score with Sam68 (KHDRBS1) came to 1.07; in test [7] it was 0.718; in test [8], 0.567; in [9] it was 0.41; in test [10] it was 1.21; in [11] it was 1.17. Further, the composite z-score was determined as 0.944 in test [12]; 1.27 in test [13]; 0.119 in [14]; 0.135 with Lefty1; 0.458 in test [16]. For the same molecule, the composite Z-score in test [1] was 2.06 (inactive). In addition, the z-score in test [15] is -1.15; in [17], -0.313 (inactive).
